Measurements reported in PubChem BioAssay AID1259374 (The Scripps Research Institute Molecular Screening Center, 2018).
The campaign covered roughly 650,000 compounds. About 5,900 (0.91%) were called active. For the sample, actives were picked, then their nearest neighbours and some compounds at random. Values without a mark were called inactive. No stated cut-off is given here; in the data, active means inhibition above about 50%; inactive means the rest.

These compounds were tested against Microphthalmia-associated transcription factor (Homo sapiens) (UniProt O75030) (assay: MITF inhibitors, primary screen, biochemical, AlphaScreen, human (AID 1259374;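 further: 0% = vehicle wells with protein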)). Settings: AlphaScreen MITF homodimerization, bead proximity signal; at 2.6 µM; hits give high values.
Microphthalmia-associated transcription factor (Homo sapiens), sequence (O75030 whole entry, looked up): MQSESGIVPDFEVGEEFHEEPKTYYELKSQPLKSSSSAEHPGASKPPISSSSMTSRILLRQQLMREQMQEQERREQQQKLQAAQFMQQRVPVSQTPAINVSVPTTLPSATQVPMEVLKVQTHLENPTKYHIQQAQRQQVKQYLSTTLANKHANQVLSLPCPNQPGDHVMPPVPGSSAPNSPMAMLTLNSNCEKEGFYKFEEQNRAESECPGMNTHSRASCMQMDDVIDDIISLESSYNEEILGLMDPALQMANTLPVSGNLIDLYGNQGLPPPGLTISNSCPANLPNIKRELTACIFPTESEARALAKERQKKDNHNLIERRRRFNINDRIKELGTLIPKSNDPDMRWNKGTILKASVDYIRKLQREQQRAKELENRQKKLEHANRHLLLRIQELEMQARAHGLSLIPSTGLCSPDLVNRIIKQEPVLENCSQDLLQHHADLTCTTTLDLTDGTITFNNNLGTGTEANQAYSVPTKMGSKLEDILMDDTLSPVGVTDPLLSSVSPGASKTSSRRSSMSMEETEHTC

| Structure (SMILES) | inhibition |
| --- | --- |
| Cc1cc(NC(=O)Cn2cnc3c2c(=O)n(C)c(=O)n3C)no1 | 18% |
| CCOc1cc(CN2CCN(Cc3ccccn3)CC2)ccc1OC | 62.3% (active) |
| COc1ccccc1NC(=O)Cn1cnc2sc(C(=O)Nc3nc4ccc(Br)cc4s3)c(C)c2c1=O | 17.9% |
| CCC1CCCCN1Cc1c(O)ccc2c(=O)c(Oc3ccc(OC)cc3)c(C(F)(F)F)oc12 (stereo not drawn) | -1.92% |
| COc1ccc(-c2nnn(CC(=O)NCc3ccc(C)cc3)n2)cc1OC | 16.6% |
| COc1ccccc1-c1nnc(SCCN2CCOCC2)n1C | 0.66% |
| CC1CN(C(=O)COc2ccc(C(C)C)cc2Br)CC(C)O1 (stereo not drawn) | -0.26% |
| CCOC(=O)c1c(NC(=O)c2ccc(OC)cc2OC)sc(C(C)=O)c1C | 7.53% |
| COc1ccc(S(=O)(=O)NCc2ccccc2OC)cc1Br | 9.71% |
| CCN1CCN(CC(=O)N/N=C/c2cccc(Cl)c2)CC1 | 57.4% (active) |
| COc1cccc(OC)c1C(=O)Nc1ccc(Cl)cn1 | -14.5% |
| CCOc1ccccc1Nc1nnc(Cc2ccc(OC)cc2)c(=O)[nH]1 | 24.2% |
| CCN1C(=O)C(C)(C)COc2ccc(NC(=O)COc3ccc4ccccc4c3)cc21 | 8.12% |
| COc1ccc2c(c1)OC(C)CN(C(=O)C1CCCCCN1C)C2 (stereo not drawn) | 1.95% |
| CCCS(=O)(=O)N1CCN(Cc2ccc(OC)c(OCc3ccccc3)c2)CC1 | 52.7% (active) |
| O=C(NC1CCCCCC1)C1CCN(S(=O)(=O)c2cccc3nsnc23)CC1 | -4.57% |
| NCC1CCN(Cc2ccccc2Cl)CC1 | 21.9% |
| CCN(CC)CCN1COc2c(cc(Cl)c3cccnc23)C1 | 102% (active) |
| Cc1ccc(Nc2nc3nonc3nc2N2CCN(C(=O)c3ccccc3)CC2)cc1Cl | 2.8% |
| CN(c1ccccc1)S(=O)(=O)c1ccc(C(=O)N2CCc3ccccc32)cc1 | -6.36% |
| CCN(Cc1ccccc1)C(=O)c1cc2c(=O)n3cccc(C)c3nc2n1C | -25.5% |
| O=c1[nH]cnc2nc(N/N=C/c3ccc(Cl)cc3)[nH]c12 | -5.83% |
| CCOC(=O)CSc1ccc(C(=O)N2CCN(Cc3ccc(OC)c(OC)c3OC)CC2)cc1[N+](=O)[O-] | -5.49% |
| Cc1ccc(Cl)c2sc(=NC(=O)CN3C(=O)c4ccccc4C3=O)n(C)c12 | 14.4% |
| Cn1c(=O)oc2cc(S(=O)(=O)N3CCC(C(=O)NCCC4=CCCCC4)CC3)ccc21 | -12.8% |
| NS(=O)(=O)c1ccc2nc(NC(=O)COc3ccccc3)sc2c1 | 5.22% |
| C=CCN1C(=O)/C(=C\c2cc(OC)ccc2OC)C(=O)NC1=S | 18.8% |
| Cc1cc(OCCN2CCN(C)CC2)ccc1C(C)C | 59.4% (active) |
